In PubChem BioAssay (NCATS):
Inconclusive results are not listed. Unmarked numbers belong to inactive results. Calls come from the whole dose curve; as a rule, active = well fitted activation curve with a large enough effect; inconclusive = small, poorly fitted or top-dose-only effect; inactive = flat fitted curve, though single readings scatter.

Test: Cellular Toxicity (caspase-3) Hek293 (AID 664);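 note: cells exposed to compound for 16 h at 37 °C before readout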
Conditions: HEK293 caspase-3 activation, DMSO = 0%, 100 µM tamoxifen = 100%; at 92.2 µM (top of the series)
Description: NIH Chemical Genomics Center [NCGC]
NIH Molecular Libraries Screening Centers Network [MLSCN]
National Institutes of Environmental Health Sciences [NIEHS]
National Toxicology Program [NTP]
We have developed a 1536-well cell-based assay for quantitative high throughput screening (qHTS) against a number of cell lines to determine in vitro caspase 3/7 of small molecules. This particular assay uses the Hek 293 cell line which is derived from human embryonic kidney cells.
NCGC Assay Protocol Summary:
The Caspase-Glo 3/7 assay (Promega) is a homogeneous method to measure caspase-3 and caspase-7 activities in cultured cells. The quantitation of caspase 3/7 activity is based on the cleavage of a peptide-aminoluciferin substrate. After caspase cleaves the substrate the free aminoluciferin is liberated and serves as the substrate of luciferase, which generates the light. The luminescent signal is proportional to amount of caspase 3/7 activity present.
Using the Caspase-Glo 3/7 assay, the amount of caspase 3/7 activity was measured in the Hek 293 cell line with complete culture medium following compound treatment for 16 hours. The assay was performed in opaque white 1536-well plates. In the screen, tamoxifen and doxorubicin were used as positive controls. Library compounds were measured for their ability to cause the activation of caspase 3/7 in the cell line, as reflected by an increase in luminescence signal, in a concentration-dependent manner. Data were normalized to the controls for basal activity (DMSO only) and 100% stimulation (100 uM tamoxifen). AC50 values were determined from concentration-response data modeled with the standard Hill equation.
qHTS protocol for caspase 3/7 assay in Hek 293 cells
[Step] [Parameter] [Value] [Description]
2. Time; 5 hr; 37 °C incubation
4. Controls; 23 nL; Tamoxifen 0.23 uM to 100 uM & Doxorubicin 7.0 pM to 100 uM
5. Time; 16 hr; 37 °C incubation
6. Reagent; 5 uL; Caspase-Glo 3/7 reagent
7. Time; 20 min; Room Temperature
8. Detection; Luminescence; Viewlux plate reader
Keywords: caspase 3/7, apoptosis, Hek 293 cell line, luminescence, NTPHTS, NTPHTS_NCGC, NIEHS, EPA, DSSTox, MLSMR, MLSCN, NIH Roadmap, qHTS, NCGC
CCNS(=O)(=O)c1ccc(C)cc1 gave a caspase-3 activation of -2.66%.
In the case of O=C1OC(=O)c2c(Cl)c(Cl)c(Cl)c(Cl)c21, the caspase-3 activation is reported as 1.4%.
COc1ccc(OC)cc1 showed a caspase-3 activation of 0.282%.
In the case of O=Cc1cccc(Br)c1, the caspase-3 activation is reported as 4.91%.
O=C1OC(=O)c2cc([N+](=O)[O-])ccc21 gave a caspase-3 activation of -0.39%.
CC(C)c1ccccc1 gave a caspase-3 activation of -0.725%.
CC1CCC2CC1C2(C)C (stereo not given) showed a caspase-3 activation of -2.62%.
For BrC(Br)C(Br)Br, the caspase-3 activation was -0.575%.
CC(C)=C1CCC(C)CC1=O (stereo not given) gave a caspase-3 activation of -0.681%.
C=C(C)C(N)=O gave a caspase-3 activation of -0.593%.
Compound CO[Si](CCCNCCC[Si](OC)(OC)OC)(OC)OC has a caspase-3 activation of -1.43%.
Work on C=C(C)C(=O)OCC(C)C yielded a caspase-3 activation of -0.498%.
Work on NS(=O)(=O)O yielded a caspase-3 activation of 1.35%.
Compound CCCC(C)CO (stereo not given) has a caspase-3 activation of 1.12%.
Compound CCOc1ccccc1N has a caspase-3 activation of -1.95%.
O=C(O[C@@H](C(=O)O)[C@@H](OC(=O)c1ccccc1)C(=O)O)c1ccccc1 gave a caspase-3 activation of -0.248%.
Work on Cc1ccccc1C(=O)O yielded a caspase-3 activation of -3.25%.
Work on Cc1cccc(C(=O)O)c1[N+](=O)[O-] yielded a caspase-3 activation of 3.47%.
Work on c1ccsc1 yielded a caspase-3 activation of -0.842%.
Nc1ccccc1[N+](=O)[O-] showed a caspase-3 activation of -2.96%.
In the case of CSc1ccc(C=O)cc1, the caspase-3 activation is reported as 0.206%.
Nc1cccc(O)c1 gave a caspase-3 activation of 1.1%.
Work on CCCCC(CC)CNCC(CC)CCCC (stereo not given) yielded a caspase-3 activation of 0.754%.
In the case of CC(C)CCOC(=O)/C=C/c1ccccc1, the caspase-3 activation is reported as 1.37%.
In the case of Cc1ccc2nc(-c3ccc(N)cc3)sc2c1S(=O)(=O)O, the caspase-3 activation is reported as -8.94%.
Work on CC(=O)Nc1ccc(C)cc1 yielded a caspase-3 activation of 0.349%.
In the case of Cc1cccc(C)c1, the caspase-3 activation is reported as 2.59%.
With Nc1cc(Cl)c(N)c(Cl)c1 the caspase-3 activation was -2.67%.
c1ccc2[nH]cnc2c1 showed a caspase-3 activation of -0.791%.
In the case of O=Cc1c(Cl)cccc1Cl, the caspase-3 activation is reported as 1.92%.
Work on O=C(O)c1ccc(Cl)c(Cl)c1 yielded a caspase-3 activation of 0.484%.
With CCCCCCCCC/C=C/CC1CC(=O)OC1=O (stereo not given) the caspase-3 activation was 5.74%.
With CCCCC(C=O)CC (stereo not given) the caspase-3 activation was 1.03%.
O=C(O)c1ccccc1C(=O)O gave a caspase-3 activation of 3.14%.
In the case of CC/C=C1/OC(=O)c2ccccc21, the caspase-3 activation is reported as 1.13%.
In the case of N#CC1(O)CCCCC1, the caspase-3 activation is reported as 1.67%.
CCN(Cc1ccccc1)c1ccccc1 gave a caspase-3 activation of -1.67%.
CCCCC(CC)C(=O)O (stereo not given) showed a caspase-3 activation of 2.49%.
Cc1ccc(C)c(N)c1 showed a caspase-3 activation of 3.4%.
CNC(=O)N(c1ccccc1)c1ccccc1 gave a caspase-3 activation of 0.502%.
